# Experiments:
# Conditions in all cases: concentration: 1 μM,replicates: in singlicate; n = 1
# [1] = system: CSNK1G1
# [2] = system: CSNK1G2
# [3] = system: CSNK1G3
# [4] = system: CSNK2A1
# [5] = system: CSNK2A2
# [6] = system: T1, CTK
# T1 construct: gene MATK
# [7] = system: DAPK1
# [8] = system: DAPK2
# [9] = system: DAPK3
# [10] = system: T2, DCAMKL1
# T2 construct: gene DCLK1
# [11] = system: T3, DCAMKL2
# T3 construct: gene DCLK2
# [12] = system: T4, DCAMKL3
# T4 construct: gene DCLK3
# [13] = system: DDR1
# [14] = system: DDR2
# [15] = system: T5, DLK
# T5 construct: gene MAP3K12
# [16] = system: T6, DMPK2
# T6 construct: gene CDC42BPG
# [17] = system: DMPK
# [18] = system: T7, DRAK1
# T7 construct: gene STK17A
# [19] = system: T8, DRAK2
# T8 construct: gene STK17B
# [20] = system: DYRK1A
# 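Also: KINOMEscan kinase panel screen.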
SMILES,%Inh [1],%Inh [2],%Inh [3],%Inh [4],%Inh [5],%Inh [6],%Inh [7],%Inh [8],%Inh [9],%Inh [10],%Inh [11],%Inh [12],%Inh [13],%Inh [14],%Inh [15],%Inh [16],%Inh [17],%Inh [18],%Inh [19],%Inh [20]
COc1cc2ncn(-c3cc(OCC4CCCCC4)c(C(N)=O)s3)c2cc1OC [GSK204559],12%,9%,32%,1%,22%,0%,35%,30%,64%,2%,25%,0%,0%,0%,31%,7%,0%,0%,0%,21%
C[C@@H](Oc1cc(-n2cnc3cc(-c4ccncc4)ccc32)sc1C(N)=O)c1ccccc1Cl [GSK479719],13%,0%,23%,0%,35%,21%,61%,30%,22%,0%,3%,0%,0%,0%,0%,0%,0%,0%,0%,57%
CC(=O)c1c(-c2ccncc2)[nH]c(-c2ccncc2)c1C [GW493036],84%,98.6%,98.6%,0%,8%,0%,0%,0%,19%,25%,3%,0%,67%,0%,0%,0%,23%,44%,76%,99.9%
CS(=O)(=O)Nc1ccc(-c2ccnc3[nH]ccc23)cc1 [GSK993273],0%,0%,17%,0%,16%,0%,73%,54%,89%,6%,0%,0%,0%,0%,83%,13%,51%,99.2%,20%,88%
C[C@@H]1CCN(C(=O)N2CCCC2)C[C@@H]1N(C)c1ncnc2[nH]ccc12,2%,0%,0%,35%,5%,19%,23%,0%,9%,46%,0%,99.8%,8%,0%,8%,0%,72%,23%,38%,0%
Cc1cccc2c(-c3ccncc3)c(-c3ccc(F)cc3)nn12.Cl [GW461487],11%,0%,26%,96.6%,10%,0%,18%,0%,0%,10%,0%,0%,54%,41%,27%,43%,0%,7%,0%,10%
CN1CCN(CCCNc2nccc(-c3c(-c4ccc(F)cc4)nn4cc(C(N)=O)ccc34)n2)CC1 [GW622475],27%,0%,20%,1%,33%,1%,29%,10%,16%,21%,0%,7%,100%,82%,0%,44%,0%,0%,17%,20%

# — article PMC5540273 (PLoS ONE, 2017)
